Active and inactive are the calls of the source. The calls were made as follows: active = hit-call score of the fitted dose curve at least 0.9, where 1 is the maximum; inactive = score below 0.9.
Assay: ATG_DR4_LXR_CIS: Attagene CIS-FACTORIAL HepG2 Assay for human Liver X Receptor (LXR), DR4 submotif (AID 2282929)
Settings: HepG2 Attagene DR4 cis-reporter, mRNA transcription; actives raise or lower the signal
Procedure: ATG_CIS is a cell-based, multiplexed-readout assay that uses HepG2, a human liver cell line, with measurements taken at 24 hours after chemical dosing in a 24-well plate.ATG_DR4_LXR_CIS is one of 52 assay component(s) measured or calculated from the ATG_CIS assay. It is designed to make measurements of mRNA induction, a form of inducible reporter, as detected with fluorescence intensity signals by Reverse transcription polymerase chain reaction (RT-PCR) and Capillary electrophoresis technology.Data from the assay component ATG_DR4_LXR_CIS was analyzed into 1 assay endpoint. This assay endpoint, ATG_DR4_LXR_CIS, was analyzed with bidirectional fitting relative to DMSO as the negative control and baseline of activity. Using a type of inducible reporter, measures of mRNA for gain or loss-of-signal activity can be used to understand the reporter gene at the transcription factor-level as they relate to the gene NR1H2 and NR1H3. Furthermore, this assay endpoint can be referred to as a primary readout, because this assay has produced multiple assay endpoints where this one serves a reporter gene function. To generalize the intended target to other relatable targets, this assay endpoint is annotated to the nuclear receptor intended target family, where the subfamily is non-steroidal.
Human liver HepG2 cells are transiently transfected with multiple reporter transcription units (MRTUs) in 6-well plates using FuGene 6 reagent (Roche; 3 ml FuGene/1 mg DNA). The MRTU constructs are regulated by a cis-regulating element (promoter). […] A major difference between the CIS and TRANS system is that in CIS activities of endogenous TFs are measured, whereas the TRANS assay evaluates changes in activities of exogenous, chimeric NR-Gal4 proteins. […] At the end of 24 hour incubation, total RNA was isolated using TriZol reagent (Invitrogen). The isolated RNA is then reverse-transcribed using oligo(dT) primer and Mo-MLV reverse transcriptase (Invitrogen) with DNAse I (Ambion) treatment for 30 min. The one-tenth of the produced cDNA was amplified by PCR using Taq DNA polymerase (Invitrogen) and two reporter sequence-specific primers. The PCR products were fluorescently labeled by primer extension with 6-arboxyfluorescein (6-FAM) 5'-labeled reporter sequence-specific primer (2 min at 95 C, 20 s at 68 C and 10 min at 72 C) and these products were digested with 5U of HpaI (New England Biolabs) for 2h at 37 C. The fragments were purified using Qiaquick PCR columns (Qiagen), analyzed on an ABI 3130xL genetic analyzer (Applied Biosystems) with peak positions identified by using a set of X-rhodamine (ROX)-labeled MapMarker1000 molecular weight standards (BioVentures). The raw capillary electrophoresis data was processed using Attagraph software (Attagene).
With `O=C(O)CC(C(=O)O)S(=O)(=O)O` (stereo not given) the outcome was “inactive”. In the case of `CCCCCCO`, the outcome is reported as “inactive”. With `O=C(O)C1CCC(C(=O)O)CC1` (stereo not given) the outcome was “inactive”. For `O=C(O)/C=C/c1ccccc1`, the outcome was “inactive”. For `Clc1cccnc1`, the outcome was “inactive”. For `CCCCNS(=O)(=O)c1ccc(C)cc1`, the outcome was “inactive”. With `CCC(C)C(=O)OCCc1ccccc1` (stereo not given) the outcome was “inactive”. For `CC(C)(C)C1CCC(=O)CC1`, the AC50 was 160 µM (active). In the case of `CC1=CP(=O)(c2ccccc2)CC1` (stereo not given), the outcome is reported as “inactive”. With `NC(=O)Nc1ccccc1` the outcome was “inactive”. With `CCCC(CC)c1ccccc1` (stereo not given) the outcome was “inactive”. In the case of `[Cl][Sc]([Cl])[Cl]`, the outcome is reported as “inactive”. For `CN(C)c1ccc2nc3ccc(=[N+](C)C)cc-3sc2c1`, the outcome was “inactive”. With `CC(C)CCCCCOC(=O)CS` the outcome was “inactive”. With `CCCCOCCOC(=O)COc1ccc(Cl)cc1Cl` the outcome was “inactive”. For `O=C1CCCCCCCCCCC1`, the outcome was “inactive”. With `CCOC(=O)/C=C\C(=O)OCC` the outcome was “inactive”. For `CC(C)(C)N`, the outcome was “inactive”. With `CCCCC1C(=O)N(c2ccccc2)N(c2ccccc2)C1=O` the outcome was “inactive”. In the case of `Cc1c(C(=O)c2c[nH]n(C)c2=O)ccc(S(C)(=O)=O)c1C1=NOCC1`, the outcome is reported as “inactive”. For `O=C(O)c1cc(O)c2ccccc2c1O`, the AC50 was 42.5 µM (active). For `CCCCC(=O)O`, the outcome was “inactive”. For `C1CNCCN1`, the outcome was “inactive”. In the case of `CN(C)Cc1cc(CN(C)C)c(O)c(CN(C)C)c1`, the outcome is reported as “inactive”. In the case of `CC(C)C(=O)OCCc1ccccc1`, the outcome is reported as “inactive”. With `Nc1ccc(C(=O)OCCCOC(=O)c2ccc(N)cc2)cc1` the outcome was “inactive”. For `CCCC=C(C=O)CC`, the outcome was “inactive”. In the case of `Cc1ccc(S(=O)(=O)N=C=O)cc1`, the outcome is reported as “inactive”. In the case of `CC1CCC(C(C)(C)S)C(=O)C1` (stereo not given), the outcome is reported as “inactive”. In the case of `CC(=O)c1ccc(S(=O)(=O)NC(=O)NC2CCCCC2)cc1`, the outcome is reported as “inactive”. With `CC(C)CC(=O)OCc1ccccc1` the outcome was “inactive”. In the case of `Cc1cccc(C(C)(C)C)c1O`, the outcome is reported as “inactive”. In the case of `COC(OC)(C(=O)c1ccccc1)c1ccccc1`, the AC50 is reported as 49.8 µM (active). For `CCCCC(C=O)CC` (stereo not given), the outcome was “inactive”. In the case of `C=Cc1cccc(C)c1`, the outcome is reported as “inactive”. For `CC(C)c1cccc(C(C)C)c1N`, the outcome was “inactive”. With `C=CC(=O)OCC(C)OCC(C)OCC(C)OC(=O)C=C` (stereo not given) the AC50 was 68.8 µM (active). In the case of `c1ccc(Nc2cccc3ccccc23)cc1`, the outcome is reported as “inactive”. In the case of `O=C(OCc1ccccc1)c1ccc(O)cc1`, the outcome is reported as “inactive”. In the case of `O=C(Nc1ccccc1)c1cc(Cl)ccc1O`, the outcome is reported as “inactive”.

Source: PubChem BioAssay (EPA / NIEHS)
